Measured values: PubChem BioAssay (Tox21)
Values joined by “and” are separate entries in the source; they are usually repeats but may differ in a detail not shown here. Equal values may be shown once. Results filed as inconclusive are left out. Active and inactive are the calls of the source. Unless noted, calls come from the whole dose curve; as a rule, active = well fitted curve in the direction sought with a large enough effect in the repeat runs; inconclusive = weak or mixed curves; inactive = no such curve, though single readings can be large; an effect the other way counts as inactive or inconclusive.

How the values were obtained:
[1] = qHTS assay to identify small molecule agonists of H2AX (AID 1224845; active = well fitted activation curve with a large enough effect in the signal ratio in the repeat runs, not every such curve was filed as active; the % refers to the signal ratio)
Method in brief: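 Wild-type CHO-K1 cells, plated overnight, exposed 3hr at 37C to 15 concentrations (0.76% DMSO final). Lysed, then HTRF anti-pH2AX (S139) cryptate and anti-H2AX-d2 antibodies, 24 hr room temperature; 665/620 nm emission read.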

[2] = qHTS assay to identify small molecule agonists of the hypoxia (HIF-1) signaling pathway (AID 1224846; active = well fitted activation curve with a large enough effect in the signal ratio in the repeat runs, not every such curve was filed as active; the % refers to the signal ratio)
Method in brief: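 ME-180 HRE-bla reporter cells; compounds in DMSO, 17 h at 37C; read-out beta-lactamase via CCF4-AM FRET.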

[3] = qHTS assay to identify small molecule agonists of H2AX - cell viability counter screen (AID 1224847; calls by dose curve; note: nearly all actives have a fitted effect of over 30% in size; note: potency is the fitted concentration of half-maximal effect)
Method in brief: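 For this counter screen, overnight-attached CHO-K1 cells received test compounds (15 concentrations, 0.76% DMSO final); 3 hr later at 37C, CellTiter-Glo reagent was added and luminescence recorded after 30 min at room temperature.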

[4] = qHTS assay to identify small molecule antagonists of the estrogen related receptor (ERR) signaling pathway from Tox21 library (AID 1224848); note: nearly all actives have a fitted effect of over 50% in size; note: potency is the fitted concentration of half-maximal effect
Method in brief: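 Compounds dissolved in DMSO are pin-transferred onto ERR reporter cells (2,000 per well) that have settled for 6 h at 37 C. Plates then incubate 18 h at 37 C before ONE-Glo luciferase reagent and a luminescence read 30 min later.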

[5] = qHTS assay to identify small molecule agonists of the estrogen related receptor (ERR) signaling pathway from Tox21 library (AID 1224849; calls by dose curve; note: nearly all actives have a fitted effect of over 15% in size); conditions: ERR reporter cell line, ONE-Glo luciferase, 18 h
Method in brief: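 Luciferase activity in ERR pathway reporter cells served as the agonist readout; exposure lasted 18 h at 37 C, with ONE-Glo detection after 30 min at room temperature.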

[6] = qHTS RealTime-Glo MT Cell Viability Assay in HepG2 cells - 24 hour (AID 1224867); note: nearly all actives have a fitted effect of over 50% in size; note: potency is the fitted concentration of half-maximal effect
Method in brief: (§1)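 HepG2 cells (600/well) were dispensed with RealTime-Glo reagents, incubated 5 h at 37 °C, then treated with compounds in DMSO for up to 40 h. Nonlytic NanoLuc luminescence reflecting viable cells was read at each stated time point.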

[7] = qHTS RealTime-Glo MT Cell Viability Assay in HEK293 cells - 32 hour (AID 1224868); note: nearly all actives have a fitted effect of over 50% in size; note: potency is the fitted concentration of half-maximal effect
Method in brief: (§2)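 HEK293 cells seeded with NanoLuc/prosubstrate reagent, rested 5 h at 37 C, then dosed and kept at 37 C up to 40 h. Nonlytic real-time luminescence from viable cells read at 0, 8, 16, 24, 32 and 40 h.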

[8] = A CellTox Green Cytotoxicity Assay to monitor cytotoxicity in HEK293 cells - 0 hour (AID 1224869); note: nearly all actives have a fitted effect of over 50% in size
Method in brief: (§3)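 Real-time, in one plate: 600 HEK293 cells/well with dead-cell DNA dye, pinned compound after 5 h, 37 C incubation over 40 h; viable cells give no appreciable fluorescence.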

[9] = qHTS RealTime-Glo MT Cell Viability Assay in HepG2 cells - 40 hour (AID 1224870); note: nearly all actives have a fitted effect of over 50% in size; note: potency is the fitted concentration of half-maximal effect
Method in brief: (§4)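 HepG2 cells (600/well) mixed with RealTime-Glo MT reagent, settled 5 h at 37 C/5% CO2 before compound addition. Nonlytic NanoLuc luminescence from viable-cell prosubstrate reduction read repeatedly during 40 h treatment at 37 C.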

[10] = A CellTox Green Cytotoxicity Assay to monitor cytotoxicity in HEK293 cells - 40 hour (AID 1224871); note: nearly all actives have a fitted effect of over 45% in size; note: potency is the fitted concentration of half-maximal effect
Method in brief: as §3

[11] = qHTS RealTime-Glo MT Cell Viability Assay in HEK293 cells - 16 hour (AID 1224872); note: nearly all actives have a fitted effect of over 50% in size; note: potency is the fitted concentration of half-maximal effect
Method in brief: as §2

[12] = A CellTox Green Cytotoxicity Assay to monitor cytotoxicity in HEK293 cells - 24 hour (AID 1224875); note: nearly all actives have a fitted effect of over 45% in size
Method in brief: as §3

[13] = A CellTox Green Cytotoxicity Assay to monitor cytotoxicity in HepG2 cells - 16 hour (AID 1224876); note: nearly all actives have a fitted effect of over 45% in size
Method in brief: (§5)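 Cytotoxicity was tracked as dead-cell DNA fluorescence in HepG2 cells treated with test compounds at 37 C; each time-point value comes from one kinetic series spanning 0, 8, 16, 24, 32 and 40 h.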

[14] = qHTS RealTime-Glo MT Cell Viability Assay in HepG2 cells - 32 hour (AID 1224877); note: nearly all actives have a fitted effect of over 55% in size; note: potency is the fitted concentration of half-maximal effect
Method in brief: as §1

[15] = A CellTox Green Cytotoxicity Assay to monitor cytotoxicity in HepG2 cells - 24 hour (AID 1224878); note: nearly all actives have a fitted effect of over 45% in size
Method in brief: as §5

[16] = A CellTox Green Cytotoxicity Assay to monitor cytotoxicity in HepG2 cells - 40 hour (AID 1224879); note: nearly all actives have a fitted effect of over 40% in size; note: potency is the fitted concentration of half-maximal effect
Method in brief: as §5

[17] = qHTS RealTime-Glo MT Cell Viability Assay in HEK293 cells - 0 hour (AID 1224880)
Method in brief: (§6)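 Kinetic, non-lysing viability readout. Seed HEK293 (600/well) with reagent, incubate 5 h at 37 C/5% CO2, pin 23 nL compound in DMSO, incubate at 37 C, read luminescence at 0, 8, 16, 24, 32, 40 h.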

[18] = A CellTox Green Cytotoxicity Assay to monitor cytotoxicity in HEK293 cells - 32 hour (AID 1224881); note: nearly all actives have a fitted effect of over 40% in size; note: potency is the fitted concentration of half-maximal effect
Method in brief: as §3

[19] = qHTS RealTime-Glo MT Cell Viability Assay in HepG2 cells - 8 hour (AID 1224873); note: nearly all actives have a fitted effect of over 55% in size; note: potency is the fitted concentration of half-maximal effect
Method in brief: as §4

[20] = qHTS RealTime-Glo MT Cell Viability Assay in HEK293 cells - 40 hour (AID 1224874); conditions: RealTime-Glo luminescence; max response: hits give low values; note: nearly all actives have a fitted effect of over 50% in size; note: potency is the fitted concentration of half-maximal effect
Method in brief: as §6
% is set by controls: 0 for no effect and ±100 for the full control effect.

O=C(N[C@H]1CN2CCC1CC2)c1ccc2c(c1)OCCO2
inactive: Potency [1] | outcome [2] | Potency [3] | Potency [4] | activity change, positive = activation ([5]; at 92.4 µM (top of the series)) 0.537% | Potency [6] | Potency [7] | Potency [8] | Potency [9] | Potency [10] | Potency [11] | Potency [12] | Potency [13] | Potency [14] | Potency [15] | Potency [16] | outcome [17] | Potency [18]

N#CC(C#N)=C(C#N)C#N
inactive: Potency [1] | outcome [2] | Potency [3] | Potency [4] | activity change, positive = activation ([5]; at 92.4 µM (top of the series)) -1.38% | Potency [6] | Potency [7] | Potency [8] | Potency [9] | Potency [10] | Potency [11] | Potency [19] | max response [20] 20.6% | Potency [12] | Potency [13] | Potency [14] | Potency [15] | Potency [16] | outcome [17] | Potency [18]

CCCSP(=S)(OCC)Oc1ccc(SC)cc1 (stereo unspecified)
inactive: Potency [1] | outcome [2] | Potency [3] | Potency [4] | activity change, positive = activation ([5]; at 92.4 µM (top of the series)) 2.16% | Potency [6] | Potency [7] | Potency [8] | Potency [9] | Potency [10] | Potency [11] | Potency [12] | Potency [13] | Potency [15] | Potency [16] | outcome [17] | Potency [18]

CC(C)(C#N)C(C)(C)C#N
inactive: Potency [1] | outcome [2] | Potency [3] | Potency [4] | activity change, positive = activation ([5]; at 92.4 µM (top of the series)) -14.1% | Potency [6] | Potency [8] | Potency [9] | Potency [10] | Potency [11] | max response [20] 1.19% | Potency [12] | Potency [13] | Potency [14] | Potency [15] | Potency [16] | outcome [17] | Potency [18]

CC(C)(C)OOC(C)(C)CCC(C)(C)OOC(C)(C)C
inactive: Potency [1] | outcome [2] | Potency [3] | Potency [4] | activity change, positive = activation ([5]; at 92.4 µM (top of the series)) 2.37% | Potency [6] | Potency [7] | Potency [8] | Potency [9] | Potency [10] | Potency [11] | max response [20] 9.43% | Potency [12] | Potency [13] | Potency [14] | Potency [15] | Potency [16] | outcome [17] | Potency [18]

CCCCOC(=O)CCC(=O)OCCCC
inactive: Potency [1] | outcome [2] | Potency [3] | Potency [4] | activity change, positive = activation ([5]; at 92.4 µM (top of the series)) 0.0296% | Potency [6] | Potency [8] | Potency [9] | Potency [10] | Potency [11] | Potency [19] | Potency [12] | Potency [13] | Potency [14] | outcome [17] | Potency [18]

CCOC(C(=O)OCCN(C)C)(c1ccccc1)c1ccccc1
inactive: Potency [1] | outcome [2] | Potency [3] | Potency [4] | activity change, positive = activation ([5]; at 42.5 µM (top of the series)) -1.78% | Potency [6] | Potency [7] | Potency [8] | Potency [9] | Potency [10] | Potency [11] | Potency [19] | max response [20] -21.4% | Potency [12] | Potency [13] | Potency [14] | Potency [15] | Potency [16] | outcome [17] | Potency [18]

NP(N)(=O)NC(=O)c1ccc(F)cc1
inactive: Potency [1] | outcome [2] | Potency [3] | Potency [4] | activity change, positive = activation ([5]; at 42.5 µM (top of the series)) -0.0729% | Potency [6] | Potency [7] | Potency [8] | Potency [9] | Potency [10] | Potency [11] | max response [20] 1.36% | Potency [12] | Potency [13] | Potency [14] | Potency [15] | Potency [16] | outcome [17] | Potency [18]

O=[N+]([O-])c1cc(Cl)c(Cl)cc1Cl
inactive: Potency [1] | outcome [2] | Potency [3] | Potency [4] | activity change, positive = activation ([5]; at 92.4 µM (top of the series)) 0.191% | Potency [6] | Potency [7] | Potency [8] | Potency [9] | Potency [11] | Potency [19] | max response [20] 2.2% | Potency [13] | Potency [14] | Potency [15] | Potency [16] | outcome [17]

c1ccc2c(c1)sc1ccccc12
inactive: Potency [1] | outcome [2] | Potency [3] | Potency [4] | activity change, positive = activation ([5]; at 42.5 µM (top of the series)) 0.495% | activity change, positive = activation ([5]; at 92.4 µM (top of the series)) -4.7% | Potency [6] | Potency [7] | Potency [8] | Potency [9] | Potency [11] | max response [20] 0.709% and -2.64% | Potency [12] | Potency [13] | Potency [14] | Potency [15] | Potency [16] | outcome [17] | Potency [18]

C=C(C)C(=O)OCCCCOC(=O)C(=C)C
inactive: Potency [1] | outcome [2] | Potency [3] | Potency [4] | activity change, positive = activation ([5]; at 92.4 µM (top of the series)) 2.2% | Potency [6] | Potency [7] | Potency [8] | Potency [9] | Potency [10] | Potency [11] | Potency [19] | max response [20] 5.43% | Potency [12] | Potency [13] | Potency [15] | Potency [16] | outcome [17] | Potency [18]

C=C(Cl)Cl
inactive: Potency [1] | outcome [2] | Potency [3] | Potency [4] | activity change, positive = activation ([5]; at 92.4 µM (top of the series)) -0.979% | Potency [6] | Potency [8] | Potency [9] | Potency [10] | Potency [11] | max response [20] 8.47% | Potency [12] | Potency [13] | Potency [14] | Potency [15] | Potency [16] | outcome [17] | Potency [18]

CN1CC[C@]23c4c5ccc(O)c4O[C@H]2[C@@H](O)C=C[C@H]3[C@H]1C5
inactive: Potency [1] | outcome [2] | Potency [3] | Potency [4] | activity change, positive = activation ([5]; at 92.4 µM (top of the series)) 1.06% | Potency [6] | Potency [8] | Potency [9] | Potency [10] | Potency [11] | Potency [19] | max response [20] 1.75% | Potency [12] | Potency [13] | Potency [14] | Potency [15] | Potency [16] | outcome [17] | Potency [18]

CCCCNC(=O)OCC#CI
active: Potency [3] 50.2 µM and 101 µM | Potency [4] 68.2 µM | Potency [6] 7.72 µM and 3.89 µM | Potency [7] 24.4 µM and 24.5 µM | Potency [9] 4.87 µM and 2.19 µM | Potency [10] 54.7 µM and 54.9 µM | Potency [11] 19.4 µM and 21.9 µM | Potency [19] 15.4 µM and 12.3 µM | Potency [20] 21.8 µM and 24.5 µM | Potency [14] 6.14 µM and 2.75 µM | Potency [16] 49 µM | Potency [18] 54.9 µM
inactive: Potency [1] | outcome [2] | activity change, positive = activation ([5]; at 92.4 µM (top of the series)) -71.4% and -29.5% | Potency [8] | Potency [13]
